Screening data from PubChem.
Shown are actives, neighbours in structure and some others; about 18% of the full set was active somewhere.
KAT2A inh: qHTS Assay for Inhibitors of GCN5L2 | 0.21% of 390,000 active | GCN5L2 HAT assay, ThioGlo1 CoA-SH fluorescence | Potency, µM (highest dose often 58.9 µM), hits mostly inhibitors | Histone acetyltransferase KAT2A (Homo sapiens), Q92830
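qHTS, 1536-well. 20nM enzyme, pH 7.5 HEPES/EDTA/Tween-20 buffer; 15 min compound preinc., RT. Start: 75uM H3(1-25), 70uM AcCoA, 50uM ThioGlo1. Read Ex340/Em540 at t=0 (autofluorescence flag) and t=20 min.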
DT40 TDP1 no CPT: qHTS for Inhibitors of human tyrosyl-DNA phosphodiesterase 1 (TDP1): qHTS in cells in absence of CPT; DT40 Tdp1-/- hTDP1 cells, no CPT, ATP luminescence, 48 h; Potency, µM (series often up to 46.2 µM), usual class: inhibitors; 15% of 420,000 active; AID 686978, 2013; further: nearly all actives have a fitted effect of over 55% in size
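Seeded 400 DT40-hTDP1 cells/well (vehicle DMSO, no 20 nM CPT); pinned compounds; ≥48 hr at 37 °C; CellTiter-Glo luminescence as viability measure.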
TDP1 inh: qHTS Assay for Inhibitors of Tyrosyl-DNA Phosphodiesterase (TDP1); recombinant TDP1, AlphaScreen DNA substrate cleavage; Potency, µM (titrated, usually from 130 µM), most hits filed as inhibitors; AID 485290, 2010; Tyrosyl-DNA phosphodiesterase 1 (Homo sapiens), Q9NUW8; 0.28% of 350,000 active; further: nearly all actives have a fitted effect of over 40% in size
Target sequence (Q9NUW8 whole entry, looked up): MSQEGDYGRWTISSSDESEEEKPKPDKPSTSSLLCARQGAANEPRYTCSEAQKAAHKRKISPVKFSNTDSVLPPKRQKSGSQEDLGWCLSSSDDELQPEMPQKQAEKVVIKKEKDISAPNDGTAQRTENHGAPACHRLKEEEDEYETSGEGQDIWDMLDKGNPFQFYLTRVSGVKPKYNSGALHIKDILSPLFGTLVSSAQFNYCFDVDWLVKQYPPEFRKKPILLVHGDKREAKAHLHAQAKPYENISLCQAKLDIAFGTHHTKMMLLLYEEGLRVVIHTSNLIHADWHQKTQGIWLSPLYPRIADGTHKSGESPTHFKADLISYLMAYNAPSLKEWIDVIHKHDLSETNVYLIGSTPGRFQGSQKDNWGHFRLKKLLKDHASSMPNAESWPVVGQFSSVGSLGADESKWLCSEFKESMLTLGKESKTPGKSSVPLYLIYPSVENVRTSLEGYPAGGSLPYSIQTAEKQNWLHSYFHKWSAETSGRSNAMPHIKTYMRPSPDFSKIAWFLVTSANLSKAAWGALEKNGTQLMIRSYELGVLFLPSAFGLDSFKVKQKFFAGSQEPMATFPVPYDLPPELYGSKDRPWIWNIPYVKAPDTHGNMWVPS
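Compounds were preincubated with Tdp1 (1 nM final) for 15 min at room temperature before substrate (15 nM final) started a 5 min reaction; beads (10 ug/ml final) were then added for 10 min before AlphaScreen detection.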
VDR inhibitor: Inhibitors of the vitamin D receptor (VDR): qHTS; Vitamin D3 receptor (Homo sapiens), P11473; VDR-SRC2-3 peptide fluorescence polarization, 2 h; Potency, µM, most hits filed as inhibitors; 0.93% of 400,000 active; AID 504847, 2011
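Compounds are added to VDR with labelled SRC2-3 coactivator peptide and held 2 h at room temperature. Inhibition of the VDR–peptide interaction is then read as a change in fluorescence polarization.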
DT40 TDP1 CPT: qHTS for Inhibitors of human tyrosyl-DNA phosphodiesterase 1 (TDP1): qHTS in cells in presence of CPT; chicken DT40 Tdp1-/-;hTDP1 cells + 20 nM CPT, ATP luminescence, 48 h; Potency, µM (highest dose often 46.2 µM), hits mostly inhibitors; 12% of 420,000 active; further: nearly all actives have a fitted effect of over 55% in size
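Chicken DT40 Tdp1-/- cells stably complemented with human TDP1 were seeded at 400 cells/well in medium containing 20 nM camptothecin, exposed to pin-transferred compounds, and grown at 37 °C for at least 48 hr. Viability was read as ATP luminescence.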
PLK1 PBD inh: qHTS for Inhibitors of PLK1-PDB (polo-like kinase 1 - polo-box domain): Primary Screen. Serine/threonine-protein kinase PLK1 (Homo sapiens), P53350. Plk1 PBD binding of FITC phosphopeptide, fluorescence polarization. Potency, µM, usual class: inhibitors. 2.8% of 360,000 active; further: series mostly up to about 57 µM; nearly all actives have a fitted effect of over 65% in size
A number is an active result; [ ] = remark or other dose. The call rests on the fitted dose curve; in most records, active means well fitted curve in the direction sought with a large enough effect; inconclusive means small, poorly fitted or top-dose-only effect, or another doubt; inactive means no such curve, though single readings can be large; an effect the other way counts as inactive or inconclusive.

`Fc1ccccc1/C=N/n1c(C2CCCCC2)n[nH]c1=S` gave KAT2A inh inactive, DT40 TDP1 no CPT inactive, VDR inhibitor inactive, DT40 TDP1 CPT inactive and PLK1 PBD inh inconclusive.
For COC(=O)CC(=O)CSc1nc2cc(C(=O)NCC(C)C)ccc2c(=O)n1CCc1ccccc1 the results were KAT2A inh inactive, DT40 TDP1 no CPT 21µM, TDP1 inh inactive, VDR inhibitor inactive and DT40 TDP1 CPT inconclusive.
Screening CSCCC(NS(=O)(=O)c1cccc(C(F)(F)F)c1)C(=O)Nc1ccccc1N1CCCC1 (stereo not drawn) returned KAT2A inh inactive, DT40 TDP1 no CPT inconclusive, TDP1 inh inactive, VDR inhibitor inactive, DT40 TDP1 CPT inconclusive and PLK1 PBD inh inactive.
For CC(C)[C@@H](C(=O)NC1CCCC1)N1C(=O)N2CCc3c([nH]c4ccccc34)[C@@]2(C)C1=O the results were KAT2A inh inactive, DT40 TDP1 no CPT inconclusive, VDR inhibitor inactive, DT40 TDP1 CPT inconclusive and PLK1 PBD inh inactive.
`O=C(CCn1c(=O)c2cccn2c2cccnc21)NCc1cccc(Cl)c1` gave KAT2A inh inactive, DT40 TDP1 no CPT inactive, TDP1 inh inactive, VDR inhibitor inactive, DT40 TDP1 CPT inconclusive and PLK1 PBD inh inactive.
For O=S(=O)(Nn1cnnc1)c1ccccc1Cl the results were KAT2A inh inconclusive, DT40 TDP1 no CPT inactive, TDP1 inh inactive, VDR inhibitor inactive, DT40 TDP1 CPT inactive and PLK1 PBD inh 26.7µM.
`CC1C(=O)N2CCCc3cc(S(=O)(=O)NCc4ccccc4Cl)cc1c32` (stereo not drawn) gave KAT2A inh inactive, DT40 TDP1 no CPT inactive, TDP1 inh inactive, VDR inhibitor inactive, DT40 TDP1 CPT inconclusive and PLK1 PBD inh inactive.
Cc1ccc(CNC(=O)Cn2cc(C(=O)c3ccc(F)cc3)c(=O)c3ccc(C)nc32)cc1 was read as KAT2A inh inactive, DT40 TDP1 no CPT inconclusive, TDP1 inh inactive, VDR inhibitor inactive and DT40 TDP1 CPT inconclusive.
For CCN1CCN(S(=O)(=O)c2ccc(Cl)c(C(=O)N(C)CCOc3ccc(Cl)cc3)c2)CC1 the results were KAT2A inh inactive, DT40 TDP1 no CPT 15µM, VDR inhibitor inactive, DT40 TDP1 CPT 18µM and PLK1 PBD inh inactive.
Screening COc1ccc(-c2c(C)nn3c(N4CCC(C(=O)NCCN(C)C)CC4)cc(C)nc23)cc1OC returned KAT2A inh inactive, DT40 TDP1 no CPT inactive, TDP1 inh inactive, VDR inhibitor inactive, DT40 TDP1 CPT inconclusive and PLK1 PBD inh inactive.
Screening Cc1ccc(NC(=S)N(CCN2CCCCC2)Cc2ccco2)cc1Cl returned KAT2A inh inactive, DT40 TDP1 no CPT inconclusive, TDP1 inh inactive, VDR inhibitor inactive, DT40 TDP1 CPT inconclusive and PLK1 PBD inh inactive.
For CCn1c(SCC(=O)N(C(C)C)C(C)C)nnc1-c1cc2ccccc2cc1O the results were KAT2A inh inactive, DT40 TDP1 no CPT 18µM, TDP1 inh inconclusive, VDR inhibitor inactive, DT40 TDP1 CPT 23µM and PLK1 PBD inh inactive.
Screening CCCCNC(=O)CSc1nnc(C)c2c(C)n(-c3ccccc3)nc12 returned KAT2A inh inactive, DT40 TDP1 no CPT inconclusive, TDP1 inh inactive, VDR inhibitor inactive and DT40 TDP1 CPT inconclusive.
For COc1ccc(CCNC(=O)C(C)n2nc(C)c3sc4ccccc4c3c2=O)c(OC)c1 (stereo not drawn) the results were KAT2A inh inactive, DT40 TDP1 no CPT 16.4µM, TDP1 inh inactive, VDR inhibitor inactive and DT40 TDP1 CPT 20.6µM.
CCN(CC(=O)NC(C)(C)C)C(=O)CCl was read as KAT2A inh inactive, DT40 TDP1 no CPT 13µM, TDP1 inh inactive, VDR inhibitor inactive, DT40 TDP1 CPT 21µM and PLK1 PBD inh inactive.
Screening O=C(NC1=NCCS1)c1cc(-c2cccnc2)nc2ccccc12 returned KAT2A inh inactive, DT40 TDP1 no CPT 21µM, TDP1 inh inactive, VDR inhibitor inactive, DT40 TDP1 CPT 16µM and PLK1 PBD inh inactive.
For Cc1nnc(SCC(=O)NCc2cccc(F)c2)c2nn(-c3ccccc3)c(C)c12 the results were KAT2A inh inactive, DT40 TDP1 no CPT 7.3µM, TDP1 inh inactive, VDR inhibitor inactive and DT40 TDP1 CPT 8.2µM.
`O=C(Nc1cccc(Oc2ccccc2)c1)C1Cc2c(-c3ccccc3)ccnc2O1` (stereo not drawn) gave DT40 TDP1 no CPT inconclusive, DT40 TDP1 CPT 23µM and PLK1 PBD inh inactive.
`O=C(COC(=O)CNC(=O)c1ccc(Cl)cc1Cl)NNC(=O)c1ccccc1F` gave KAT2A inh inactive, DT40 TDP1 no CPT inactive, TDP1 inh inactive, VDR inhibitor inactive, DT40 TDP1 CPT inactive and PLK1 PBD inh inactive.
`CNC(=O)c1ccsc1NC(=O)c1coc2ccccc2c1=O` gave KAT2A inh inactive, DT40 TDP1 no CPT 18µM, VDR inhibitor inactive, DT40 TDP1 CPT inconclusive and PLK1 PBD inh inactive.
COc1ccc(CNC(=O)c2ccc(CS(=O)(=O)c3ccccc3OC)o2)cc1 was read as KAT2A inh inactive, DT40 TDP1 no CPT inconclusive, TDP1 inh inactive, VDR inhibitor inactive and DT40 TDP1 CPT inactive.
Screening O=C(O)[C@@H]1CSCN1 returned KAT2A inh inactive, DT40 TDP1 no CPT inactive, TDP1 inh inactive, VDR inhibitor inactive and DT40 TDP1 CPT inactive.
C[C@@H]1CN([C@@H](C)CO)S(=O)(=O)c2ccc(Br)cc2O[C@H]1CN(C)C(=O)Nc1ccc(C(F)(F)F)cc1 was read as DT40 TDP1 no CPT inconclusive, DT40 TDP1 CPT inconclusive and PLK1 PBD inh inactive.
For Cn1ccc2ccc(C3=CC(=O)C[C@H](c4ccc(F)cc4)C3)cc21 the results were KAT2A inh inactive, DT40 TDP1 no CPT 18µM, TDP1 inh inactive, VDR inhibitor inactive, DT40 TDP1 CPT 7.3µM and PLK1 PBD inh inactive.
COC(=O)[C@]12CCCCC=C1N(Cc1ccc(Cl)cc1Cl)C(=O)[C@H](CC(=O)N1CCC(c3ccccc3)CC1)C2 was read as DT40 TDP1 no CPT inconclusive, DT40 TDP1 CPT inconclusive and PLK1 PBD inh inactive.
For COc1ccc(CNC(=O)C23CC4CC(CC(Br)(C4)C2)C3)cc1 the results were KAT2A inh inactive, DT40 TDP1 no CPT inactive, TDP1 inh inactive, VDR inhibitor inactive, DT40 TDP1 CPT inactive and PLK1 PBD inh inactive.
Screening Cc1ccc(NC(=O)C2CCCN(c3nc4ccccc4s3)C2)c(C)c1 (stereo not drawn) returned KAT2A inh inactive, DT40 TDP1 no CPT inactive, TDP1 inh inactive, VDR inhibitor inactive and DT40 TDP1 CPT inactive.
Screening CC(=NNC(=S)N(Cc1ccccn1)Cc1ccccn1)c1cnccn1 returned DT40 TDP1 no CPT 0.82µM, VDR inhibitor inactive, DT40 TDP1 CPT 0.58µM and PLK1 PBD inh inactive.
For O=C1CN(/N=C\c2ccc([N+](=O)[O-])o2)C(=O)N1 the results were KAT2A inh inactive, TDP1 inh inconclusive and VDR inhibitor inactive.
